Screening data (PubChem BioAssay)
This excerpt belongs to a sample that is enriched for hits.
GBA enhancer: glucocerebrosidase activity enhancement. activation, % at 10 µM. P04062. AID 784. 30,000 compounds, 0.44% hits. L444P Gaucher fibroblasts, 4-MU-glucoside fluorescence, 3 days; in the data active means activation above about 65%
Target sequence (P04062 whole entry L483P): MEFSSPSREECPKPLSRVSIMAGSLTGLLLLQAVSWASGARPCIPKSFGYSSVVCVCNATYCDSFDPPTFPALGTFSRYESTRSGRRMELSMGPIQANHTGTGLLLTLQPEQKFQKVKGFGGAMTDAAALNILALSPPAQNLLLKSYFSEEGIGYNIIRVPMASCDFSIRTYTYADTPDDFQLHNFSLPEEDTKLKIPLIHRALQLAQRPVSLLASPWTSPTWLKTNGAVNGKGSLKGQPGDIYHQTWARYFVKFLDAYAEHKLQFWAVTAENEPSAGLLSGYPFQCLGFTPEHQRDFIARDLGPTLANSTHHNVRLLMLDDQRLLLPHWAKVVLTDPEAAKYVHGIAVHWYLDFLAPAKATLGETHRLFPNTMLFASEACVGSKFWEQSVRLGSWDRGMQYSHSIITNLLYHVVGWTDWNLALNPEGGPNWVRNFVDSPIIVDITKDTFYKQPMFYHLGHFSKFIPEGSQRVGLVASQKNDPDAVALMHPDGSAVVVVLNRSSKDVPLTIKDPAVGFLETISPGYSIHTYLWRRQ
A number is an active result; i = inactive.

SMILES	GBA enhancer
Cc1cc(C)cc(N2CCN(C(=O)N3CCOCC3)CC2)c1	71.6
O=C(CN1C(=O)CSC1=O)NC1CCCCC1	i
O=C(CCS(=O)(=O)c1cccc2nonc12)N1CCCc2ccccc21	72.5
Nc1nonc1-c1noc(CCCCCN2C(=O)c3ccccc3C2=O)n1	479
CCCn1c(SCC(=O)N2CCCCC2)nnc1-c1ccco1	i
Cc1cc(C)nc(-n2nc(C)cc2Nc2ccccc2)n1	i
Cc1sc2ncnc(OCC(=O)NCc3cccs3)c2c1C	i
COc1ccc(C(=O)n2nc(-c3ccccc3)nc2N)cc1OC	70.9
Cc1cc(-c2nnc(SCC(=O)NC3CCCC3)o2)no1	i
COc1cccc(S(=O)(=O)NCc2ccc(C(=O)NCC3CCCO3)cc2)c1 (configuration not stated)	i
Cc1ccc(C)n1-c1ccc(N2CCOCC2)cc1	i
CC(C)n1c(N2CCN(CC(=O)Nc3ccc4c(c3)OCCO4)CC2)nc2ccccc21	i
COc1ccccc1N1CCN(S(=O)(=O)c2ccc(Cl)s2)CC1	i
CC(OC(=O)c1nsc(Cl)c1Cl)C(=O)NCc1cccs1 (configuration not stated)	79
COc1ccc(Cl)cc1C(=O)Nn1cnc2ccccc2c1=O	i
N#Cc1cc2c(=O)n3ccccc3nc2n(CCCn2ccnc2)c1=N	i
CCOC(=O)N1CCN(C(=O)c2ccc3c(=O)n(Cc4ccc(OC)cc4)c(=S)[nH]c3c2)CC1	i
O=C(c1cc(-c2ccncc2)nc2ccccc12)N1CCN(c2ccc(N3CCOCC3)nn2)CC1	i
CCOC(=O)c1nn(-c2ccccc2)c(=O)c(C#N)c1C	i
CNC(=O)c1cc2c(=O)n3cccc(C)c3nc2n1C	i
Cc1ccc(S(=O)(=O)c2cc3c(=O)n4ccccc4nc3n(CC3CCCO3)c2=N)cc1 (configuration not stated)	i
C=C(C)c1cccc(C(C)(C)NC(=O)Nc2ccc3[nH]c(=O)[nH]c3c2)c1	i
O=C(c1cccs1)c1cn(CC(=O)N2CCc3ccccc3C2)c2ccccc12	i
COc1ccc2[nH]c(=O)c(CN(CCO)C(=O)c3ccccc3F)cc2c1	i
COCc1nnc(NC(=O)c2ccc(S(=O)(=O)N3CCCCCC3)cc2)o1	i
SMILES	GBA enhancer
Cn1c(Cc2ccccc2)nnc1SCC(=O)Nc1ccccc1N1CCOCC1	96
O=C(O)C(CC(=O)N1CCOCC1)NCc1ccccc1 (configuration not stated)	i
COC(=O)n1c(SC)nc2ccccc21	i
CC1CN(S(=O)(=O)c2ccc(NC(=O)CCN3C(=O)c4ccccc4C3=O)cc2)CC(C)O1 (configuration not stated)	i
Cc1cc(C)nc(Sc2nc(C)nc3c2oc2ccccc23)n1	136.1
N#Cc1ccc(CSc2nnc(-c3cnccn3)o2)cc1	i
Cc1cc2ccccc2c(=O)n1CC(=O)N1CCN(c2cccc(Cl)c2)CC1	i
CC(=O)N1CCc2cc(Br)cc(S(=O)(=O)NCCN3CCCCC3C)c21 (configuration not stated)	78
CC(C)CNC(=O)c1cccc(NC(=O)C2CCCO2)c1 (configuration not stated)	i
COc1cc(-c2ccc(NC(=O)CN3CCCCC3)c(OC)c2)ccc1NC(=O)CN1CCCCC1	i
CCOC(=O)c1c(C)n(C)c2ccc(OCC(O)Cn3nc(C)c(Br)c3C)cc12 (configuration not stated)	i
C=CCn1cc(C(=O)NCCCOCC)c(=O)c2cc(S(=O)(=O)N(CC)CC)ccc21	i
COC(=O)c1ccc2c(c1)S(=O)(=O)NC(=NCc1ccco1)S2	i
CCc1ccc(NC(=O)Cn2c(SC)nc3ccccc32)cc1	82.2
Cn1c(C(F)(F)F)nc2c(=O)oc3ccccc3c21	i
Brc1ccc(C2=Nn3c(nnc3-c3cccnc3)SC2)s1	98
O=C(CN1C(=O)C2(OCCCO2)c2ccccc21)NCc1ccccc1	i
O=C(CCNS(=O)(=O)c1cccc2nsnc12)NC1CCN(Cc2ccccc2)CC1	85.7
CCOC(=O)C(CO)(NC(C)=O)C(=O)OCC	i
Cc1nc(NC(=O)CSc2ccccc2N)sc1C	i
COCCNC(=O)c1cn(C)c(=O)c2cc(OC)c(OC)cc12	i
COc1ccc(S(=O)(=O)C(C#N)c2nc3ccccc3nc2N2CCCCC2)cc1 (configuration not stated)	96
C=CCSC1=N/C(=C\c2ccsc2)C(=O)S1	401.6
CC(=O)N1CCc2cc(Br)cc(S(=O)(=O)NCCCN3CCC(C)CC3)c21	i
Cc1ccc2c(c1)N(CC(=O)O)C(=O)CO2	i
SMILES	GBA enhancer
CCOCCCNC(=O)c1cn(C)c(=O)c2cc(OC)c(OC)cc12	i
CCOC(=O)SC1=N/C(=C\c2ccc(N(C)C)cc2)C(=O)S1	i
Cc1ccc(S(=O)(=O)Nc2nc3ccc(S(=O)(=O)N4CCCC4)cc3s2)cc1	i
C=CCN1CCN(C(c2ccccc2)c2nnnn2CCC(C)C)CC1 (configuration not stated)	i
Cc1nc(SCC(=O)Nc2ccccc2)c2oc3ccccc3c2n1	i
O=C(Nc1cccc(Cl)c1)Nc1nccs1	i
O=C(OCCN1CCCCC1)c1cc2ccccc2o1	71.5
Cc1ccc(NC(=O)CN(C)S(=O)(=O)c2cccc3nsnc23)cc1C	i
CCC(Sc1nc(C)cc(=O)[nH]1)C(=O)Nc1nnc(C)s1 (configuration not stated)	i
CCC(Sc1nc(=O)cc(N)n1-c1ccccc1)C(=O)Nc1ccc(Cl)cn1 (configuration not stated)	i
CCCn1c2ccccc2c2nnc(SCC(=O)OCC)nc21	i
Cc1ccc(CN(Cc2cc3cccc(C)c3[nH]c2=O)C(=O)N(C)C)cc1	i
Cc1ccc(S(=O)(=O)NCCCOC(=O)Nc2ccncc2)cc1	i
CS(=O)(=O)Nc1ccc(C(=O)N2CCCCC2)cc1	i
O=C(Nc1ccccc1N1CCCC1)c1cc2ccccc2o1	i
CC(C)CCn1nnnc1C(c1ccccc1)N1CCC(C(N)=O)CC1 (configuration not stated)	87.0
COc1ccc(NC(=O)CN(C)S(=O)(=O)c2cccs2)cc1	i
Cc1cccn2c(=O)c3cc(C(=O)NCCCN4CCCC4=O)n(C)c3nc12	i
CCSc1nnc(NC(=O)CSc2nnc(-c3c[nH]c4ccccc34)n2C)s1	i
Cc1ccc(C)c(S(=O)(=O)C(C#N)c2nc3ccccc3nc2N2CCCC2)c1 (configuration not stated)	i
COC(=O)c1cn(NC(=O)c2ccncc2)c(=O)c2ccccc12	74.5
COC(=O)c1ccc2c(=O)n(CCCN3CCCC3=O)c(=S)[nH]c2c1	i
N#CC1=C(c2ccccc2)N=P(N2CCOCC2)(N2CCOCC2)N=C1N1CCOCC1	i
CC(C)CCNC(=O)CN(C)S(=O)(=O)c1cccc2nsnc12	i
Cc1cc(-c2nnc3n2CCCCC3)c(C)n1-c1ccccc1	i
CCOc1cc(C2/C(=C(/O)c3ccc(OC(C)C)cc3)C(=O)C(=O)N2CCCOC)ccc1O (configuration not stated)	i
COc1ccc(-c2cc(C(F)(F)F)nc(NCc3ccco3)n2)cc1OC	i
Cn1c(-c2ccc(Br)o2)nc2ccccc21	i
